As usually defined, the inhibition is the drop in the measured response relative to a control, in per cent.

We go through seven compounds from ChEMBL document CHEMBL1961873, “Compounds: GSK PKIS; Assays: Nanosyn kinase panel” (2012).

Test [1] addresses T1, Aurora kinase A (Homo sapiens) (UniProt O14965).
T1 sequence (whole entry): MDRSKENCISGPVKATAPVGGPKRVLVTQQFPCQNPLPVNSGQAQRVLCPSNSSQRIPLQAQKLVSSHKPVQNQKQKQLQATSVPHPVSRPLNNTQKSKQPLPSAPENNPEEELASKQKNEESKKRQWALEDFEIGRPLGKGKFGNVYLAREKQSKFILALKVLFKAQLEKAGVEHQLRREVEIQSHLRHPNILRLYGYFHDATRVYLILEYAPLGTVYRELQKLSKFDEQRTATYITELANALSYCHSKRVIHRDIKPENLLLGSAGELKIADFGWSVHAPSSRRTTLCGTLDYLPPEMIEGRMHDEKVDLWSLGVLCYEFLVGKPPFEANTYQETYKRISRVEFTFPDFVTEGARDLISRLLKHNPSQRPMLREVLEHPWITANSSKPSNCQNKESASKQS
To be noted: at 1 µM.

Test [2] concerns the target Aurora kinase B (Homo sapiens) (UniProt Q96GD4). To be noted: at 0.1 µM.
Test [3] has the same target. To be noted: at 1 µM.
Test [4] addresses T2, Aurora kinase C (Homo sapiens) (UniProt Q9UQB9).
T2 sequence (whole entry): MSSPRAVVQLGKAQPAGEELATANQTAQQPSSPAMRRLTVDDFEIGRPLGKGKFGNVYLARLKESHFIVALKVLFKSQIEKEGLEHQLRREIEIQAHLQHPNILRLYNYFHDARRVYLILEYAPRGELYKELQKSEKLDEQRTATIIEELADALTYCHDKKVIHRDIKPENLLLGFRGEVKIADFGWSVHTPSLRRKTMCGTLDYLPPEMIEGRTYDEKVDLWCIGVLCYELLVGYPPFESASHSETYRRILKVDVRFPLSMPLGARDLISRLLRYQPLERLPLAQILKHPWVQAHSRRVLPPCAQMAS
The following applies: at 0.1 µM.

The target in test [5] is T2, Aurora kinase C (Homo sapiens). To be noted: at 1 µM.
Test [6] addresses Serine/threonine-protein kinase 10 (Homo sapiens) (UniProt O94804). To be noted: at 0.1 µM.
For test [7] the target is unchanged. To be noted: at 1 µM.
Test [8] addresses T3, Mitogen-activated protein kinase kinase kinase kinase 2 (Homo sapiens) (UniProt Q12851).
T3 sequence (whole entry): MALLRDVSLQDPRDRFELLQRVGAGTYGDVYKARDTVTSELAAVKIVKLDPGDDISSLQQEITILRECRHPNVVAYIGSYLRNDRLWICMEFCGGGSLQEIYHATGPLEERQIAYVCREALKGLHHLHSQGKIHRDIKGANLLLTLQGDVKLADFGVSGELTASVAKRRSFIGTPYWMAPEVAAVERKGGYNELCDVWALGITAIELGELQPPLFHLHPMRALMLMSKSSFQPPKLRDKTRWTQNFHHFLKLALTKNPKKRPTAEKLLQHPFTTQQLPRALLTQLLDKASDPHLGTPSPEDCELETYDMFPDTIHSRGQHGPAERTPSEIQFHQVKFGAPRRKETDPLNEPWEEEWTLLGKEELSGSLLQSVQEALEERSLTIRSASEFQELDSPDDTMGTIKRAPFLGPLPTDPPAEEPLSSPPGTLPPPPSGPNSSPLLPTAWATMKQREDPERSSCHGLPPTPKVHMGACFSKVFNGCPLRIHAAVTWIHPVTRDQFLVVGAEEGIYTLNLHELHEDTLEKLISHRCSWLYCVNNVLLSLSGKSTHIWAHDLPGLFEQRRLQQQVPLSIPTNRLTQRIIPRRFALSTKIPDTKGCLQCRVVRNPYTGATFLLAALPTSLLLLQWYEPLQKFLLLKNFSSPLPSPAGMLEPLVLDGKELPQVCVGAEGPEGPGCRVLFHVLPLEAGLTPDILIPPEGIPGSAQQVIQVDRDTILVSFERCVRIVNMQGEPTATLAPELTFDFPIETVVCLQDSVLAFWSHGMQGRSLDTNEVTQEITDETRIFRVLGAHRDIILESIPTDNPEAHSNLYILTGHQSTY
To be noted: at 0.1 µM.

The target in test [9] is T3, Mitogen-activated protein kinase kinase kinase kinase 2 (Homo sapiens). To be noted: at 1 µM.
The target in test [10] is Mitogen-activated protein kinase kinase kinase kinase 4 (Homo sapiens) (UniProt O95819). The following applies: at 0.1 µM.
Mitogen-activated protein kinase kinase kinase kinase 4 (Homo sapiens), sequence (O95819 2-1239 limits assumed): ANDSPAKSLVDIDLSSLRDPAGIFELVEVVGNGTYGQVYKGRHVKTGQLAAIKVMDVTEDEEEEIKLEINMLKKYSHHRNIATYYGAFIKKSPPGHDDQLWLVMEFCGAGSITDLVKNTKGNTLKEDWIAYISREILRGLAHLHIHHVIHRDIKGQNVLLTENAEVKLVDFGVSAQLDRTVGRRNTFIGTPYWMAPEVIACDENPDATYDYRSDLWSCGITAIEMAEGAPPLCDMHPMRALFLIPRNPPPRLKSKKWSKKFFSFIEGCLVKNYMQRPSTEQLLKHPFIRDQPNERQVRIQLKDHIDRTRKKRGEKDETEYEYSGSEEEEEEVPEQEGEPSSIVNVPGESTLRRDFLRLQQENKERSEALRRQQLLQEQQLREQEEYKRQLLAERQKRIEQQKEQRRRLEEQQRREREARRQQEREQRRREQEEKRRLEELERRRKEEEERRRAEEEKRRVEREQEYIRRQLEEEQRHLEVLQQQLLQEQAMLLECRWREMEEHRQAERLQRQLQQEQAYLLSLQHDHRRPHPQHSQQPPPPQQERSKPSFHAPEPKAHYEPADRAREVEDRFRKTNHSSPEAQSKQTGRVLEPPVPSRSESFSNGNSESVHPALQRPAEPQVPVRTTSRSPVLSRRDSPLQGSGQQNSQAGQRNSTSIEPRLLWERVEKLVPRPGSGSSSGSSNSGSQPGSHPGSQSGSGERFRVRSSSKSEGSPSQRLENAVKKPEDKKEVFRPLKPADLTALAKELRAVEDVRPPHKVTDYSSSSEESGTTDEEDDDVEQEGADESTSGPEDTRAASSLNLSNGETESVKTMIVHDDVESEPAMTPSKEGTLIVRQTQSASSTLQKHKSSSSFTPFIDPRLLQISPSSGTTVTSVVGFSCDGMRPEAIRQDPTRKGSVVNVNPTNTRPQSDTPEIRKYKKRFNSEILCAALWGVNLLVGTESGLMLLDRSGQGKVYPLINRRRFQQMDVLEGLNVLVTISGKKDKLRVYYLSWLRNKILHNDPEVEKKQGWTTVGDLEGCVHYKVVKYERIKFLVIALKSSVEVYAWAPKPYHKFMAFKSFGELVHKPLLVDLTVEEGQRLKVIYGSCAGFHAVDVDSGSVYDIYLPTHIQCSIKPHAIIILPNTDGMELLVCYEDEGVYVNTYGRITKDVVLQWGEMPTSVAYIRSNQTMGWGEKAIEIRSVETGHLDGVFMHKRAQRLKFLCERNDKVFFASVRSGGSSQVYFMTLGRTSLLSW
For test [11] the target is unchanged. To be noted: at 1 µM.
Test [12] has as its target Dual specificity mitogen-activated protein kinase kinase 1 (Homo sapiens) (UniProt Q02750). To be noted: at 0.1 µM.
For test [13] the target is unchanged. To be noted: at 1 µM.
For test [14], the target named is Misshapen-like kinase 1 (Homo sapiens) (UniProt Q8N4C8). The following applies: at 0.1 µM.
Misshapen-like kinase 1 (Homo sapiens), sequence (Q8N4C8 whole entry, looked up): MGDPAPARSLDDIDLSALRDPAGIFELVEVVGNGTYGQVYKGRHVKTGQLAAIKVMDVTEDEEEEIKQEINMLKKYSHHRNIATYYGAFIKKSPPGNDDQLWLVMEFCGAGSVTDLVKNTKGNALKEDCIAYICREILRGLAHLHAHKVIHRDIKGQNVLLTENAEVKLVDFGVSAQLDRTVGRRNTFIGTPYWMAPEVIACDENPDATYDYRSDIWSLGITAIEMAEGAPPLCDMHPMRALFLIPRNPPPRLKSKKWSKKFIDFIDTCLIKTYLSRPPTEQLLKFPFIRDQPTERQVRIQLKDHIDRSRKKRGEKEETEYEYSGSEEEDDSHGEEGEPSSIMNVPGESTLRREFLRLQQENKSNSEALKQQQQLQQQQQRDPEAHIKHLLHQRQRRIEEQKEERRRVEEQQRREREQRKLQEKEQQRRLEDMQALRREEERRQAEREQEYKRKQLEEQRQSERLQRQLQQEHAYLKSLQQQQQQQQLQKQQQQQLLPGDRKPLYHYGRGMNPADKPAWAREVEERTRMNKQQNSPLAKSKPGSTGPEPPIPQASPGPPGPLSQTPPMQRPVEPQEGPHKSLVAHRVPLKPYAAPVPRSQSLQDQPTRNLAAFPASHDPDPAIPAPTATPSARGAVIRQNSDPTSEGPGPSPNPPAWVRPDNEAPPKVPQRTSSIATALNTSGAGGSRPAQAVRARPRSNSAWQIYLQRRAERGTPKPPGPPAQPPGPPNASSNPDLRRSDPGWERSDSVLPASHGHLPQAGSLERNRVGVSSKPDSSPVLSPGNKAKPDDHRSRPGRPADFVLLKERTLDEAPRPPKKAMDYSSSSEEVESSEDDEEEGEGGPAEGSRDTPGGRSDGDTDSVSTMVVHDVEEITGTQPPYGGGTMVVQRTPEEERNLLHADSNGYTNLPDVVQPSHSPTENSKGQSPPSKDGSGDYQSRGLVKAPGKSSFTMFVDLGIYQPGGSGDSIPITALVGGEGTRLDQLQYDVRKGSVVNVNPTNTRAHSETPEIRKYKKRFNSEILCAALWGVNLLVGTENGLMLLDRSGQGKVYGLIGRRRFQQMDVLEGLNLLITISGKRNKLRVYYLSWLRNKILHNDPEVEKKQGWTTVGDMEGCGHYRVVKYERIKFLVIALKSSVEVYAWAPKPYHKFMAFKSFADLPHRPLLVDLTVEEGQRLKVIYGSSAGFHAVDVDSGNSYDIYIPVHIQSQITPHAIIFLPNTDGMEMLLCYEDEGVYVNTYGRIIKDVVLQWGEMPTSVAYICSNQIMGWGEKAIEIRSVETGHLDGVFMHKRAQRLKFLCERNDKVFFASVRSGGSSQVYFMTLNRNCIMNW
Test [15] shares this target. The following applies: at 1 µM.
Test [16] addresses T4, Serine/threonine-protein kinase 4 (Homo sapiens) (UniProt Q13043).
T4 sequence (whole entry): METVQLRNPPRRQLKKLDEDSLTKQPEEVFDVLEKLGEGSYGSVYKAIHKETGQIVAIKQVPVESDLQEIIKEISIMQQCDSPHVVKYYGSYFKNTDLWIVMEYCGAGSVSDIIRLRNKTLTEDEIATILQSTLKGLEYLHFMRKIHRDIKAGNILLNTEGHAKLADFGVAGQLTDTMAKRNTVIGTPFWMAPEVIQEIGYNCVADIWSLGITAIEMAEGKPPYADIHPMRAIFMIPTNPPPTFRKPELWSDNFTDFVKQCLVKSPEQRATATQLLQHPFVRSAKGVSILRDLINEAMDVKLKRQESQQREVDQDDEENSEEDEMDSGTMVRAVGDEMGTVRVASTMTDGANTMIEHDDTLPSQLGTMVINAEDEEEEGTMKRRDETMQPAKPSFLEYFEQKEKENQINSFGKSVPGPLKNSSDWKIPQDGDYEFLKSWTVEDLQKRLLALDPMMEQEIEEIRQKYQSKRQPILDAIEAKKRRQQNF
The following applies: at 0.1 µM.

The target of test [17] is T4, Serine/threonine-protein kinase 4 (Homo sapiens). To be noted: at 1 µM.
In test [18] the target is T5, Serine/threonine-protein kinase 3 (Homo sapiens) (UniProt Q13188).
T5 sequence (whole entry): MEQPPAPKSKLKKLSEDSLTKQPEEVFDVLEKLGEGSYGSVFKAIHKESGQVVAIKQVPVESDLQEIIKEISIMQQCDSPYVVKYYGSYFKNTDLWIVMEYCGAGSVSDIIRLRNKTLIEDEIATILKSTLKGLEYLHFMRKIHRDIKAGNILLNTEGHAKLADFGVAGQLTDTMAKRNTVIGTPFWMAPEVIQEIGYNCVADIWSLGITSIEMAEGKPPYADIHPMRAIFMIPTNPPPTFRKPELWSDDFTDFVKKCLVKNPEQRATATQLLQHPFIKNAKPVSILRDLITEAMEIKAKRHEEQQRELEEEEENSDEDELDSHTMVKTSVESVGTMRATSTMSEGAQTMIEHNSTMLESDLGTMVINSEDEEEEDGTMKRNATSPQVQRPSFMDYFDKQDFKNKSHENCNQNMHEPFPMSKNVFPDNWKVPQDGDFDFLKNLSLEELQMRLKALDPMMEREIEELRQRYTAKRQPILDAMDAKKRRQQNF
To be noted: at 0.1 µM.

Test [19] has as its target T5, Serine/threonine-protein kinase 3 (Homo sapiens). The following applies: at 1 µM.
Test [20] concerns the target Serine/threonine-protein kinase 26 (Homo sapiens) (UniProt Q9P289). The following applies: at 0.1 µM.

Serine/threonine-protein kinase 10 (Homo sapiens), sequence (O94804 whole entry, looked up): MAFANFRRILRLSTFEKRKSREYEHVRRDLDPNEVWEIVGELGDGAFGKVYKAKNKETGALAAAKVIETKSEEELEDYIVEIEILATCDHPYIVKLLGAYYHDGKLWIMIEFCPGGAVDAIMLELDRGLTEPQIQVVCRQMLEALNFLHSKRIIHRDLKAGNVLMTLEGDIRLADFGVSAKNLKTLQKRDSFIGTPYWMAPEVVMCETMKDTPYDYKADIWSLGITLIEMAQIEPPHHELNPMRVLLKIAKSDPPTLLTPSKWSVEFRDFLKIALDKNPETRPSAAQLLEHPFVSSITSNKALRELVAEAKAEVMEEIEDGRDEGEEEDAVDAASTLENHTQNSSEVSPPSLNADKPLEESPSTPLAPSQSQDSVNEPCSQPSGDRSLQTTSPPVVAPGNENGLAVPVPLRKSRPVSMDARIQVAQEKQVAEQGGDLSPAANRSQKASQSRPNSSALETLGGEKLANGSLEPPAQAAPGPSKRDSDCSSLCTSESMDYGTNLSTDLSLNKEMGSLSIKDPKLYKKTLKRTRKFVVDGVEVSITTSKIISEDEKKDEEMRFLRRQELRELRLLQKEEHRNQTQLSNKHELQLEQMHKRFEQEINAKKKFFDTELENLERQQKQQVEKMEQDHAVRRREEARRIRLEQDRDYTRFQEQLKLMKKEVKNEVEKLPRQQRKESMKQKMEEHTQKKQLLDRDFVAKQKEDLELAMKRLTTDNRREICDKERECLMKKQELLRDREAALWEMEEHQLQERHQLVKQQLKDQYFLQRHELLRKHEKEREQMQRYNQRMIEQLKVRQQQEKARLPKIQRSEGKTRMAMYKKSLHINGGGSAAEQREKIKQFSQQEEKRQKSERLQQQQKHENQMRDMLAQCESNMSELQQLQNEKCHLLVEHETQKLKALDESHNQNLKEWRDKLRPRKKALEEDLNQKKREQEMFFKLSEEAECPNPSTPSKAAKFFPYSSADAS
Dual specificity mitogen-activated protein kinase kinase 1 (Homo sapiens), sequence (Q02750 whole entry): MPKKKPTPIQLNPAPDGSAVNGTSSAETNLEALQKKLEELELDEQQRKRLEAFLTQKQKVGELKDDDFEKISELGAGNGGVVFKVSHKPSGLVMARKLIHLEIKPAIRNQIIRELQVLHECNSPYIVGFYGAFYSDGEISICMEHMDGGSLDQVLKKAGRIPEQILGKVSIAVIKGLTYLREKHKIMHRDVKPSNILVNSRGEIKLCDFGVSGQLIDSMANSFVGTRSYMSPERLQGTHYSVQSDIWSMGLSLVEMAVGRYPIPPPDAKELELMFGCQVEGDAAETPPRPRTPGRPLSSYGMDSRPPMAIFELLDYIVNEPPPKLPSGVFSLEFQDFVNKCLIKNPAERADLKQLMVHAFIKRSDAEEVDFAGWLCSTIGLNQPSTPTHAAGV
Aurora kinase B (Homo sapiens), sequence (Q96GD4 whole entry): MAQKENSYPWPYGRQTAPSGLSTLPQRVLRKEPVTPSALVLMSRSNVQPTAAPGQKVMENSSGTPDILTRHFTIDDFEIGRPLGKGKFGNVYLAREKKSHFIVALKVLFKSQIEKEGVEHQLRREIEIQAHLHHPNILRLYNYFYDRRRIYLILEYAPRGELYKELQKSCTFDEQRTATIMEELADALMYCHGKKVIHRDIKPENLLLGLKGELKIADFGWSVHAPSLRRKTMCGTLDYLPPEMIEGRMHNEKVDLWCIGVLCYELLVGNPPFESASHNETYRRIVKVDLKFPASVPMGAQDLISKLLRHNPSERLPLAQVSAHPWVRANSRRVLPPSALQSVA
Serine/threonine-protein kinase 26 (Homo sapiens), sequence (Q9P289 2-416 limits assumed): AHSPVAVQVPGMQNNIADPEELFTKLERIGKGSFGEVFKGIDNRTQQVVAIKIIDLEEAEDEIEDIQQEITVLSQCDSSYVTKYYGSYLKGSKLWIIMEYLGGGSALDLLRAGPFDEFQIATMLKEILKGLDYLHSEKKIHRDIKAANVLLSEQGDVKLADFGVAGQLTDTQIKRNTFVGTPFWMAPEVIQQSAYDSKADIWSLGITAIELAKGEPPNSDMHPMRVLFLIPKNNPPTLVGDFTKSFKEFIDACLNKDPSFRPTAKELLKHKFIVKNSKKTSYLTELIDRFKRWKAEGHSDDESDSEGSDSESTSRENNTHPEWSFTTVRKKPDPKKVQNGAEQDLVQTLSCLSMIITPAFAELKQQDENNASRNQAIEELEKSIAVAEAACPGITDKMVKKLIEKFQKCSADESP

In the case of `COc1cc2ncnc(Nc3ccc4c(cnn4Cc4ccccc4)c3)c2cc1OC`, the inhibition was found to be 7.82% in test [1]; 3.48% in [2]; 15% in test [3]; 1.9% in [4]; 23.7% in test [5]; 0.29% in test [6]. The inhibition in test [7] was 14.2%; in test [8], 1.57%; in test [9], 1.51%; in test [10], 8.32%; in test [11] it was 9.55%; in [12] it was 3.32%. In addition, the inhibition in test [13] is 2.12%; in [14], 7.38%; in test [15] it was 9.64%; in test [16], 3.42%; in [17], 7.03%; in test [18] it was 2.19%. Further, the inhibition in [19] was 5.68%; in test [20] it was -0.63%.

Consider `CN(C)CCCn1c(-c2nonc2N)nc2cnccc21`, for which the inhibition in test [1] amounted to 6.09%; in [2] it was 3.93%; in [3], 4.46%; in [4], 0.95%; in [5], 6.01%; in [6], 3.09%. The inhibition stood at 6.11% in test [7]; 2.05% in test [8]; 4.37% in test [9]; 5.05% in test [10]; 6.52% in test [11]; 4.6% in test [12]. In addition, the inhibition in test [13] worked out at 3.75%; in test [14], 5.65%; in [15], 6.29%; in test [16], 4.23%; in [17] it was 4.03%; in [18], 3.78%. Further, the inhibition was 4.52% in [19] and -1.82% in test [20].

`COC(=O)c1ccc2c(c1)C(=Cc1cc(Br)c(O)c(Br)c1)C(=O)N2`: the inhibition in test [1] was 80.4%; in test [2], 2.96%; in test [3], 8.43%; in test [4], -0.01%; in [5], 15.2%; in test [6], 6.1%. In addition, the inhibition in [7] was found to be 10.6%; in test [8], 1.53%; in test [9], 4.06%; in test [10] it was 45.5%; in [11], 84.7%; in test [12], 3.31%. Also, the inhibition in test [13] is 5.79%; in [14], 26.4%; in [15], 75.2%; in [16] it was 3.54%; in test [17] it was 19%; in [18], 4.78%. Besides, the results for the inhibition in test [19] and in [20] were 19.5% and 1.49%, respectively.

In the case of `Cc1ccc(Nc2ccnc(Nc3cccc(C(N)=O)c3)n2)cc1O`, the inhibition was found to be 73.4% in test [1]; 6.44% in test [2]; 42.6% in test [3]; 8.25% in [4]; 85.4% in test [5]; 7.05% in [6]. The inhibition in test [7] is 38.9%; in [8] it was 2.07%; in [9], 8.97%; in test [10], 6.53%; in test [11], 28.9%; in test [12], 4.22%. Besides, the inhibition in [13] came out at 4.94%; in test [14], 6.27%; in [15], 22%; in [16], 5.18%; in test [17], 12.2%; in [18], 4.59%. Besides, the results for the inhibition in [19] and in [20] were 10.1% and 0.27%, respectively.

`O=C1Nc2ccc(-c3cccnc3)cc2C1=Cc1cc(Br)c(O)c(Br)c1`: the inhibition amounted to 88.3% in [1]; 4.87% in test [2]; 16% in test [3]; 2.6% in test [4]; 31.7% in test [5]; 3.55% in test [6]. Besides, the inhibition in test [7] came out at 3.51%; in test [8] it was 1.24%; in [9], 2.93%; in test [10], 69.3%; in test [11] it was 91.6%; in test [12], 4.59%. In addition, the inhibition is 5.62% in test [13]; 45% in [14]; 81.6% in test [15]; 9.98% in [16]; 39.6% in [17]; 10.3% in test [18]. The inhibition came to 37.3% in [19] and 9.93% in test [20].

Turning to `CN(C)C(=O)O[C@H]1CN[C@H](C#Cc2cc3ncnc(Nc4ccc(OCc5cccc(F)c5)c(Cl)c4)c3s2)C1`, the inhibition in test [1] was 9.61%; in [2] it was 3.92%; in [3] it was 7.39%; in test [4], 2.15%; in [5] it was 8.8%; in [6] it was 4.18%. For the same compound, the inhibition stood at 8.61% in [7]; 0.82% in test [8]; 2.78% in test [9]; 3.45% in test [10]; 4.23% in test [11]; 1.29% in test [12]. Further, the inhibition amounted to 2.35% in test [13]; 3.51% in test [14]; 3.5% in test [15]; 2.1% in test [16]; 4.55% in test [17]; 2.81% in [18]. Moreover, the inhibition was 3% in [19] and -0.23% in [20].

As to `NS(=O)(=O)c1cccc(-c2cc3ccncc3cc2OCc2ccccc2)c1`, the inhibition in test [1] turned out to be 16.9%; in test [2], 7.33%; in [3], 17.9%; in test [4] it was 8.37%; in [5] it was 12.4%; in test [6], 8.31%. Also, the inhibition in test [7] was 10.8%; in [8], 3.01%; in [9], 10.2%; in test [10], 7.44%; in [11], 11.1%; in test [12], 5.91%. The inhibition in test [13] is 5.86%; in test [14], 7.3%; in test [15], 13.4%; in [16] it was 8%; in test [17], 11.9%; in [18] it was 7.94%. Also, the inhibition in [19] was 11%; in test [20], -2.99%.
